# Measured values as given in PubChem BioAssay (NCATS).
# Activity calls are given as the source filed them. The call rests on the fitted dose curve; in most records, active means well fitted inhibition curve with a large enough effect; inconclusive means small, poorly fitted or top-dose-only effect; inactive means flat fitted curve, though single readings scatter.
# Test system: Nanoluciferase (engineered Oplophorus gracilirostris luciferase)
# Assay: Primary Nanoluciferase (NLuc) qHTS assay for identification of artifact compounds. (AID 1845222)
# Settings: NLuc-conditioned medium, Nano-Glo luminescence, 5 min; series mostly up to 54.1 µM; activity, negative = inhibition: at the top concentration
# Description: PI: Alexander Tropsha Ph.D.
# UNC Eshelman School of Pharmacy
# University of North Carolina, Chapel Hill, North Carolina
# Hits from high-throughput screening (HTS) of chemical libraries are often false positives due to their interference with the assay detection technology. In response to this problem, we generated the largest publicly available library of chemical liabilities and developed a free webtool to predict HTS artifacts, both of which are described herein. More specifically, we generated, curated, and integrated HTS datasets for thiol reactivity, redox activity, and luciferase (firefly and nano) activity. Using these curated datasets, we developed and validated several Quantitative Structure-Interference Relationship (QSIR) models to predict nuisance behavior. […] These models were employed for virtual profiling of the National Center for Advancing Translational Science's (NCATS) in-house library, and 256 compounds for each assay were selected for the experimental validation of nuisance behavior. The BA for these external predictions ranged from 58 to 78% for compounds within the applicability domains of the models. […] The models developed in this study, along with aggregation models previously developed by our group (SCAM Detective) were implemented in "Liability Predictor," an online tool which may be used as part of chemical library design or for triaging HTS hits. Both the models and the curated datasets are publicly available at https://liability.mml.unc.edu/.
# SEQUENCE No. (e.g., 1, 2, 3, etc.); […] (e.g., Cells, Incubation, Reagent, etc.); VALUE; DESCRIPTION.
# 1; Reagent; 2 uL; Nanoluciferase media.
# 2; Compounds and control; 16 nL; Kalypsis pin tool (Wako USA) equipped with a 1536-well pin head.
# 4; Reagent; 2 uL; Luciferase enzyme.
# 6; Detection; Luminescence, ViewLux microplate reader.
# NOTES (numbers refer to Sequence numbers above)
# 1. Medium was collected from the culture flasks of NLuc-expressing S16 cells (80% confluent) prior to cell plating, filtered through a 0.22um filter, and frozen at -20C prior to use. Media was diluted (1:55) and 2 uL was dispensed into all wells of a 1536-well assay plate (solid-bottom white plate; Greiner Bio One, Monroe, NC).
# 2. A Wako Pin-tool (Wako Automation, Richmond, VA) was used to transfer 16 nL of compounds (consisting of 7-plates in qHTS format, final concentration range 18.3 nM to 114 uM) or control Cilnidipine (final concentration range 623 nM to 80 uM).
# 3. 15 min. incubation at room temperature protected from light.
# 4. 2 uL of NLuc substrate (1:100 in Nano-Glo luciferase buffer; Nano-Glo luminescence assay, Promega, Madison, WI) was dispensed for a final assay volume of 4 uL.
# 5. Plates were centrifuged (121xg, 15 seconds) and incubated for 5 minutes.
# 6. Samples were read for luminescence on a ViewLux CCD imager (PerkinElmer). Data were normalized to no-enzyme (0% activity) and no-inhibitor (DMSO; 100%) controls and the resulting percent inhibition data were fitted to a 4-parameter Hill equation using NCATS in-house software.
# Potency means the concentration at half of the fitted maximal effect.
SMILES,"activity, negative = inhibition",Potency
Cn1ncnc1[C@@H]1c2n[nH]c(=O)c3cc(F)cc(c23)N[C@H]1c1ccc(F)cc1,2.38% (inactive),
Cn1ncnc1[C@H]1c2n[nH]c(=O)c3cc(F)cc(c23)N[C@@H]1c1ccc(F)cc1,-9.17% [at 25.7 µM] (inactive),
CCCCNc1ncc(-c2ccc(CN3CCOCC3)cn2)c(NC2CCC(O)CC2)n1 (stereo not given),0.676% [at 25.7 µM] (inactive),
CNC(=O)c1ccc2c(c1)CCO[C@H]2CCN1CCN(c2ccc(OC)cc2)CC1,4.41% (inactive),
Cc1ccc(C)c(NC(=O)[C@@H]2CCCN2S(=O)(=O)c2cccc3cccnc23)c1,-25.2% (inactive),
C=C1[C@H]2CC[C@H](C(=O)O)[C@@]23CC[C@H](C3)C1(C)C,-4.1% (inactive),
CC(C)(O)C(=O)N1CCN(c2ccc(C(F)(F)F)c(C3=C(c4c[nH]c5ccccc45)C(=O)NC3=O)c2)CC1,-12.4% (inactive),
C=C1CC[C@@H]2[C@](C)(CO)[C@H](O)CC[C@@]2(C)[C@@H]1CC(O)C1=CCOC1=O (stereo not given in full),1.32% (inactive),
CC(C)C(C)C(O)C1CC23CC(=O)C4(O)C(=C2CCC3C1C)C=CC1(O)CC(O)CCC14C (stereo not given),-3.36% [at 25.7 µM] (inactive),
CC(=O)OC1C(=O)C2C3OCC4=C3[C@@](C)(CC[C@@H]4O)CC[C@]2(C)[C@H]1C(C)C (stereo not given in full),1.13% (inactive),
C=C(C)C(=O)O[C@H]1C[C@@](C)(O)C2(O)CCC(C)(/C=C3/OC(=O)C(COC)=C31)O2 (stereo not given in full),-7.38% (inactive),
C=C1C(=O)OC2/C=C(\C)CC/C=C(\C)CC(OC(C)=O)C12 (stereo not given),2.64% (inactive),
CCC(C)C(=O)O[C@H]1[C@H](O)[C@@]2(COC(C)=O)C(CC1(C)C)C1=CCC3[C@@]4(C)CC[C@H](O[C@@H]5O[C@H](C(=O)O)[C@@H](O)[C@H](O)[C@H]5O)[C@@](C)(CO)C4CC[C@@]3(C)[C@]1(C)C[C@@H]2O (stereo not given in full),3.16% [at 11.6 µM] (inactive),
Cc1cc2c(c(=O)o1)C=C1CC[C@H]([C@H](C)Cn3cnc(=N)c4[nH]cnc43)C[C@@H]1O2,-11.7% (inactive),
NS(=O)(=O)c1ccc(NC(=O)Nc2ccc(F)cc2)cc1,4.06% (inactive),
CCCCCCCCC(=O)N[C@H](CN1CCCC1)[C@H](O)c1ccc2c(c1)OCCO2,-2.03% (inactive),
CC(C)c1cc2c(N3CCN(C4=NCC(C)(C)S4)CC3)ncnc2s1,0.234% (inactive),
C#CCOc1ccc2c(c1)c(-c1ccc(C(C)C)cc1)nc(=O)n2C(C)C,-3.5% (inactive),
C=C(CCC1C(C)(O)CCC2C(C)(C)C(O)CCC12C)C(O)CO (stereo not given),-8.54% (inactive),
COc1ccc(NC(=O)c2ccc(-c3ccc(-c4nnc(C)o4)cc3C)cc2)cc1N1CCN(C)CC1,,1.51 µM (active)

SMILES,"activity, negative = inhibition",Potency
c1cc(-c2cnn3cc(-c4ccc(N5CCNCC5)cc4)cnc23)c2cccnc2c1,0% (inactive),
CC1OC(=O)C[C@@H]2C(C(=O)O)=CO[C@@H](O[C@H]3O[C@H](CO)[C@@H](O)[C@H](O)[C@H]3O)[C@H]12 (stereo not given in full),0% (inactive),
C=C1/C(=C/C=C2\CCC[C@]3(C)[C@@H]([C@@H](C)OCCC(O)(CC)CC)CC[C@@H]23)C[C@@H](O)C[C@@H]1O,2.53% (inactive),
COc1ccc(CCN(C)CCCOc2nsc(-c3ccccc3)n2)cc1OC,2.75% (inactive),
O=C1c2ccc(Nc3ccc(F)cc3F)cc2CCc2ccc(OCC(O)CO)cc21 (stereo not given),1.34% (inactive),
CC(=O)OC1C(O)CC2(C)C(CCC3(C)C2CC=C2C4C5(CCC(CO[C@@H]6O[C@H](CO)[C@@H](O)[C@H](O)[C@H]6O)(OC5=O)C4(C)O)C(O)CC23C)C1(C)C (stereo not given in full),2.45% [at 25.7 µM] (inactive),
CC1(C)CC[C@]23CO[C@@]4(CCC5[C@@]6(C)CC[C@H](O[C@@H]7OC[C@H](O[C@@H]8O[C@H](CO)[C@@H](O)[C@H](O)[C@H]8O[C@@H]8OC[C@@H](O)[C@H](O)[C@H]8O)[C@H](O)[C@H]7O[C@@H]7O[C@H](CO)[C@@H](O)[C@H](O)[C@H]7O)[C@@](C)(CO)C6CC[C@@]5(C)[C@]4(C)C[C@H]2O)[C@@H]3C1 (stereo not given in full),3.72% [at 11.6 µM] (inactive),
CCNC(=O)c1noc(-c2cc(Cl)c(O)cc2O)c1-c1ccc(OC)cc1,-12.3% (inactive),
COC1C(OC(=O)/C=C/C=C/C=C/C=C/C(=O)O)CCC2(CO2)C1C1(C)OC1CC=C(C)C (stereo not given),0.0364% [at 25.7 µM] (inactive),
O=C(Cc1c(F)cccc1F)Nc1cc(OCc2ccc(Cl)cc2)ccn1,0.744% (inactive),
CC(C)S(=O)(=O)c1ccc2nccc(Nc3ccc4scnc4c3)c2c1,1.92% (inactive),
Cc1ccc(F)cc1S(=O)(=O)N[C@@H]1CCN(Cc2ccc(OC(C)C)cc2)C1,-9.11% (inactive),
c1ccc(-c2cnn3cc(-c4ccc(OCCN5CCOCC5)cc4)cnc23)cc1,-0.0684% (inactive),
CS/C=C/C(=O)O[C@@H]1CCC2=CC(=O)C(=C(C)C)C[C@]2(C)[C@H]1C,-1.19% (inactive),
C/C(=C/CO)CCC1C(C)CCC2C(C)(C)CCCC12C (stereo not given),-0.165% (inactive),
COc1cc2c(cc1-c1c(C)noc1C)ncc1[nH]c(=O)n(C(C)c3ccccn3)c12 (stereo not given),-18.2% (inactive),
O=C(NCc1cccs1)c1cc2nc(-c3ccco3)cc(C(F)(F)Cl)n2n1,-12.9% (inactive),
CC(=O)OC1CC(C)C2(CCC3(CC(=O)OC3O)O2)C2(C)CCCC(C)(C)C12 (stereo not given),2.18% [at 25.7 µM] (inactive),
CC(=O)O[C@H]1CC[C@]2(C)[C@H]3CC[C@]4(C)Oc5oc(C)cc(=O)c5C[C@H]4[C@]3(C)CC[C@H]2C1(C)C,-0.519% [at 25.7 µM] (inactive),
CCOC(=O)C1=Cc2ccc(C(F)(F)C(F)(F)F)cc2N=C(N)C1,0% (inactive),
